Measured values published in PubChem BioAssay (Tox21).
Inconclusive results are not listed. A call without a number means that no potency is given here. Unmarked numbers belong to inactive results. The source made the active and inactive calls. The call rests on the fitted dose curve; in most records, active means well fitted curve in the direction sought with a large enough effect in the repeat runs; inconclusive means weak or mixed curves; inactive means no such curve, though single readings can be large; an effect the other way counts as inactive or inconclusive.

Columns and labels:
[1] = target: Cytochrome P450 2D6 (Homo sapiens) (UniProt P10635); experiment: Cytochrome P450 Family 2 Subfamily D Member 6 (CYP2D6) small molecule antagonists: luciferase reporter qHTS assay (AID 1671196); further: nearly all actives have a fitted effect of over 50% in size; further: potency means the concentration at half of the fitted maximal effect
Sequence of Cytochrome P450 2D6 (Homo sapiens) (P10635 whole entry, looked up): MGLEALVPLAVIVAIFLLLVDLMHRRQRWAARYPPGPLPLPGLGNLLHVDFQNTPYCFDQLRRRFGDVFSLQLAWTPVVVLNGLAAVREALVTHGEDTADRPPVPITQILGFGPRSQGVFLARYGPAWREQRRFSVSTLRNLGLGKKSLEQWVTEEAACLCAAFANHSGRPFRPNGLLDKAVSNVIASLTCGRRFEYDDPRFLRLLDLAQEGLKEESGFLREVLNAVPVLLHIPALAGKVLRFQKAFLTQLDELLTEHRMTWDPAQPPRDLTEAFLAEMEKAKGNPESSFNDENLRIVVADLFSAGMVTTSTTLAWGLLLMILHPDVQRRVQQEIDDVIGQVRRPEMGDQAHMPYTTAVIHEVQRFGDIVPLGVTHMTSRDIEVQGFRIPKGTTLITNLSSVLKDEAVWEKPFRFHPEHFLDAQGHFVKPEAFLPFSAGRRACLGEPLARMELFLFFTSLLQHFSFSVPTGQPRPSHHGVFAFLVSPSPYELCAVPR
How it was run: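 CYP2D6 activity was followed as luminescence from its luciferin product after a 1 h NADPH-driven reaction at room temperature. Enzyme-substrate mix and compound were pre-incubated for 10 min, and the signal was read 20 min after adding detection reagent.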

[2] = target: Cytochrome P450 2C19 (Homo sapiens) (UniProt P33261); experiment: Cytochrome P450 Family 2 Subfamily C Member 19 (CYP2C19) small molecule antagonists: luciferase reporter qHTS assay (AID 1671197); further: nearly all actives have a fitted effect of over 65% in size; further: potency means the concentration at half of the fitted maximal effect
Sequence of Cytochrome P450 2C19 (Homo sapiens) (P33261 whole entry, looked up): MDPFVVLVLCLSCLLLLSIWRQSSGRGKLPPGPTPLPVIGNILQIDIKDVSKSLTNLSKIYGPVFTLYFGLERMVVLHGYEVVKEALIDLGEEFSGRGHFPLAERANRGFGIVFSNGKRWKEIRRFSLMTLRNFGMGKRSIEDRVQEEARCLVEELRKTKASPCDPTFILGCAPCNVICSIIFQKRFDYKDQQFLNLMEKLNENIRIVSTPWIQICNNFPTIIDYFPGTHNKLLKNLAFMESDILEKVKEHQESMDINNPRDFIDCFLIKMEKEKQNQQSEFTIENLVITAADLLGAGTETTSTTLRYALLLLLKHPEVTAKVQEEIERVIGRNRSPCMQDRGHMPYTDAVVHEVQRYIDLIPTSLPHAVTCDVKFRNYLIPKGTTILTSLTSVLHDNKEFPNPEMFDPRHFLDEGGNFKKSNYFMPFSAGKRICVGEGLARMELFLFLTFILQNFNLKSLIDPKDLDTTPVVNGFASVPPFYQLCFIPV
How it was run: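 P450-Glo CYP2C19 screening system; proluciferin substrate; DMSO compound stocks; 10 min RT preincubation; NADPH regeneration, 1 h at 37C; luciferin detection reagent, 20 min RT; luminescence as RLU.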

[3] = target: Cytochrome P450 2C9 (Homo sapiens) (UniProt P11712); experiment: Cytochrome P450 Family 2 Subfamily C Member 9 (CYP2C9) small molecule antagonists: luciferase reporter qHTS assay (AID 1671198); further: nearly all actives have a fitted effect of over 50% in size; further: potency means the concentration at half of the fitted maximal effect
Sequence of Cytochrome P450 2C9 (Homo sapiens) (P11712 whole entry, looked up): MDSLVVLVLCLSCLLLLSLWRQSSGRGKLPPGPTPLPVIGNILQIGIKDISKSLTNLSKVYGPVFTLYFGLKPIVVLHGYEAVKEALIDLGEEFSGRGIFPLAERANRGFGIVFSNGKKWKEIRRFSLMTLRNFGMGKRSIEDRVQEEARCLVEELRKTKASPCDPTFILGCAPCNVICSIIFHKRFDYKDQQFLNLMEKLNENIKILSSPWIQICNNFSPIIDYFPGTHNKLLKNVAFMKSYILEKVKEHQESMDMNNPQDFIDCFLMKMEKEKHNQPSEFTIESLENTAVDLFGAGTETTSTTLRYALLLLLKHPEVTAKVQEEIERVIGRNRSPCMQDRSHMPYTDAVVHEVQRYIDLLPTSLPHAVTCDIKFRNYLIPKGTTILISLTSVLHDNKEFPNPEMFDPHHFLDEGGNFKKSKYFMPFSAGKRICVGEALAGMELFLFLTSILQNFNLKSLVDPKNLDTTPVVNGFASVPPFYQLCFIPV
How it was run: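 CYP2C9 activity was measured with a P450-Glo proluciferin substrate. Enzyme–substrate mix was held with compound for 10 min at room temperature, then NADPH regeneration solution was added for 1 h at 37C. Luciferin product was read as luminescence.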

[4] = target: Cytochrome P450 1A2 (Homo sapiens) (UniProt P05177); experiment: Cytochrome P450 Family 1 Subfamily A Member 2 (CYP1A2) small molecule antagonists: luciferase reporter qHTS assay (AID 1671199); further: nearly all actives have a fitted effect of over 50% in size; further: potency means the concentration at half of the fitted maximal effect
Sequence of Cytochrome P450 1A2 (Homo sapiens) (P05177 whole entry, looked up): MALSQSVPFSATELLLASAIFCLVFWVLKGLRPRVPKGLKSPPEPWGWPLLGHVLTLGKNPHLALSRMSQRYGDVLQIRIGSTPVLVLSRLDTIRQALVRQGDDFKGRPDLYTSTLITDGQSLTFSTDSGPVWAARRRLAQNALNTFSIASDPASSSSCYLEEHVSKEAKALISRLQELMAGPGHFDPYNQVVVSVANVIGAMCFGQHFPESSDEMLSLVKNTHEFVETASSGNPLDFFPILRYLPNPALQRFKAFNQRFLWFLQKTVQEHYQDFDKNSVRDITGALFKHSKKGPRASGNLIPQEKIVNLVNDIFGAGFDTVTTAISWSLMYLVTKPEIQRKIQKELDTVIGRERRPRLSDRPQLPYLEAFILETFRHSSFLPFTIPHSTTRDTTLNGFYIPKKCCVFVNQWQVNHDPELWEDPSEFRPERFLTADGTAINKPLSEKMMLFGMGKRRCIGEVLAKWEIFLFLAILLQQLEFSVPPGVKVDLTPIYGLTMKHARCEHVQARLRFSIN
How it was run: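 Luminescence from luciferin formed by CYP1A2 from a proluciferin substrate, read 20 min after detection reagent. Compound was pre-incubated 10 min with enzyme-substrate, and reaction started with NADPH regeneration solution for 1 h at room temperature; furafylline control.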

[5] = target: Voltage-gated inwardly rectifying potassium channel KCNH2 (Homo sapiens) (UniProt Q12809); experiment: Human Ether-a-go-go-Related Gene (hERG) channel small molecule antagonists: fluorescence cell-based qHTS assay (AID 1671200);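 further: hERG-expressing U2OS cells given a thallium stimulus after FluxOR II dye loading; series mostly up to about 77 µM; nearly all actives have a fitted effect of over 50% in size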
Sequence of Voltage-gated inwardly rectifying potassium channel KCNH2 (Homo sapiens) (Q12809 whole entry, looked up): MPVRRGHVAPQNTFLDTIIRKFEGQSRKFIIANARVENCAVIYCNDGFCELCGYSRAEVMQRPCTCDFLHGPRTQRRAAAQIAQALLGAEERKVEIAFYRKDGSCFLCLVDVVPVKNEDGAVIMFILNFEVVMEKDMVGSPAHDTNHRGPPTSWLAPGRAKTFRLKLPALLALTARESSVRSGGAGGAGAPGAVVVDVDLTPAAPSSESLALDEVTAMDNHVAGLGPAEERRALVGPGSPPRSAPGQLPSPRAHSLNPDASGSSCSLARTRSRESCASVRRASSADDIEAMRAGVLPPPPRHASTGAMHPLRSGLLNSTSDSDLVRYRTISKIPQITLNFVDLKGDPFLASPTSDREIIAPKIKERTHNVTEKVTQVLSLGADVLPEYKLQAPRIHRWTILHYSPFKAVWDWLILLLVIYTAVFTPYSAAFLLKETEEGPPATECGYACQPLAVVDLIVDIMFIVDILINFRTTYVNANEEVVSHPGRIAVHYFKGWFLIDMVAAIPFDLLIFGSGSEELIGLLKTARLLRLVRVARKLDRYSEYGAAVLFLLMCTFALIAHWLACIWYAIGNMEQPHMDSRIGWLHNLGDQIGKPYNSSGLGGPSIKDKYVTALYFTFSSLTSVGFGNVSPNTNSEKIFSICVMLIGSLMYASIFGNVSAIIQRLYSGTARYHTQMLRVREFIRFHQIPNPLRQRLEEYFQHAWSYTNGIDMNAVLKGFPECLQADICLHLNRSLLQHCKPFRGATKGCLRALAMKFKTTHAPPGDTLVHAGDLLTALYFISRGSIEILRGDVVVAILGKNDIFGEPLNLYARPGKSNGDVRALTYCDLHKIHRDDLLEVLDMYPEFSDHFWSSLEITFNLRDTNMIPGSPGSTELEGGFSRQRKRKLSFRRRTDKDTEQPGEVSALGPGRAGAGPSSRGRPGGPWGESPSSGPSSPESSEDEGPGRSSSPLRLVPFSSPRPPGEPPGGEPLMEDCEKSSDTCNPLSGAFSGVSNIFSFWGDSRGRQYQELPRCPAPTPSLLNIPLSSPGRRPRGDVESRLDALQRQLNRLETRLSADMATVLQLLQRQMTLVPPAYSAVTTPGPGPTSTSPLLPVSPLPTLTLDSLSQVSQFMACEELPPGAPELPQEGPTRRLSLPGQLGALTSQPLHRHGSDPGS
How it was run: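 In this thallium-flux screen, overnight-cultured U2OS cells bearing the channel are dye-loaded in darkness for an hour, rested 10 min at room temperature, and then monitored kinetically at 480/540 nm for two minutes post-stimulus.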

[6] = target: Cytochrome P450 3A4 (Homo sapiens) (UniProt P08684); experiment: Cytochrome P450 Family 3 Subfamily A Member 4 (CYP3A4) small molecule antagonists: luciferase reporter qHTS assay (AID 1671201); further: nearly all actives have a fitted effect of over 50% in size; further: potency means the concentration at half of the fitted maximal effect
Sequence of Cytochrome P450 3A4 (Homo sapiens) (P08684 whole entry, looked up): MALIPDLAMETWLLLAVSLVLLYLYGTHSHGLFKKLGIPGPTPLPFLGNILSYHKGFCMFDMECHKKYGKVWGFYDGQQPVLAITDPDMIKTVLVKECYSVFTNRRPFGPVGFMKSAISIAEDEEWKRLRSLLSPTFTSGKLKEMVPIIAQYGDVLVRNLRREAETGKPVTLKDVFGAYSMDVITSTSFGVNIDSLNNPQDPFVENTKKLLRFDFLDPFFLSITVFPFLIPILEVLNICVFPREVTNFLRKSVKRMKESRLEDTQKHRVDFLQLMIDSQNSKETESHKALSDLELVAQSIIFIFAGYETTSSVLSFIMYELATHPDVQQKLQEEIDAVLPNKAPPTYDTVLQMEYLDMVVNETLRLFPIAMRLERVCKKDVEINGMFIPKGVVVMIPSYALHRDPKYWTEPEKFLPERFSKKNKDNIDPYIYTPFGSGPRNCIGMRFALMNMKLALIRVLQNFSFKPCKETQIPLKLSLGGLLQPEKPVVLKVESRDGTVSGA
How it was run: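 CYP3A4 activity was followed with a P450-Glo proluciferin substrate. Test compounds in DMSO were preincubated 10 min; NADPH regeneration then ran 1 h, and light output was read 20 min after detection reagent.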

SMILES | Potency [1] | Potency [2] | Potency [3] | Potency [4] | Potency [5] | Potency [6]
CCCCCN(CCCOC)C(=O)C(CCC(=O)O)NC(=O)c1ccc(Cl)c(Cl)c1 (centres undefined) | inactive | inactive | 13.8 µM (active) | 30.9 µM (active) | inactive | inactive
CCCCCCCCCCCCC1CO1 (centres undefined) | inactive | inactive | inactive | inactive | inactive | inactive
CC(C)SCc1ccco1 | inactive | inactive | inactive | inactive | inactive | inactive
CCC(C)(CCC(C)C)C(=O)[O-].CCC(C)(CCC(C)C)C(=O)[O-].[Zn+2] (centres undefined) | inactive | 17.8 µM (active) | 17.8 µM (active) |  | inactive | inactive
CCCCC/C=C/CC(=O)OC | inactive | inactive | inactive |  | inactive | inactive
CC(C)CCC(=O)CCC(C)C | inactive | inactive | inactive | 39.9 µM (active) | inactive | inactive
CCCCC[Si](OCC)(OCC)OCC | inactive | 25.2 µM (active) | 31.7 µM (active) |  | inactive | 12.6 µM (active)
CC(C)C(=O)Nc1cccc(C(F)(F)F)c1 | inactive | inactive | inactive | 7.76 µM (active) | inactive | inactive
CCN1CN(CC)CN(CC)C1 | inactive | inactive | inactive | inactive | inactive | inactive
CO[Si](CCCCl)(OC)OC | 31.2 µM (active) | 39.3 µM (active) | 39.3 µM (active) | inactive | inactive | 3.51 µM (active)
Cc1nc(C)nc(N2C[C@@H](C)N(c3ccnc([C@@H](C)O)n3)[C@@H](C)C2)n1 | inactive | inactive | inactive | inactive | inactive | inactive
O=C(O)CCNC(=O)c1ccccc1 | inactive | inactive | inactive | inactive | inactive | inactive
O=S1(=O)CCCC1 | inactive | inactive | inactive | 40.2 µM (active) | inactive | inactive
Cc1ccc(C(=O)C(=O)O)cc1C | inactive | inactive | inactive | 30.9 µM (active) | inactive | inactive
CO/N=C(/C(=O)N[C@@H]1C(=O)N2C(C(=O)O)=C(Cn3nnc(C)n3)CS[C@H]12)c1csc(N)n1 | inactive | inactive | inactive | inactive | inactive | inactive
CCCCCCCCCCCCCCCCCCN(C)C | inactive | inactive | inactive | inactive | inactive | inactive

SMILES | Potency [1] | Potency [2] | Potency [3] | Potency [4] | Potency [5] | Potency [6]
C1=CCC(c2ccccc2)CC1 (centres undefined) | inactive | inactive | inactive |  | inactive | inactive
OCCCCCCCl | inactive | inactive | inactive | inactive | inactive | inactive
CC(C)COC(=O)CC(C(=O)OCC(C)C)S(=O)(=O)O (centres undefined) | inactive | inactive | 31.7 µM (active) | inactive | inactive | inactive
C=CCOc1c(Br)cc(C(C)(C)c2cc(Br)c(OCC=C)c(Br)c2)cc1Br | inactive | 24.6 µM (active) | inactive | inactive | inactive | inactive
C=C(C)C(=O)OC1CC(C)CC(C)(C)C1 (centres undefined) | inactive | inactive | inactive | 31.7 µM (active) | inactive | inactive
O=CN1CCOCC1 | inactive | inactive | inactive | 44.8 µM (active) | inactive | inactive
N#CCCOCCOCCC#N | inactive | inactive | inactive | 39.9 µM (active) | inactive | inactive
CCCCOC(=O)C(=O)OCCCC | inactive | inactive | inactive | inactive | inactive | inactive
Nc1cc(S(=O)(=O)O)ccc1S(=O)(=O)O | inactive |  | inactive | inactive | inactive | inactive
Cc1ccccc1C(=O)N1CC/C(=N\OS(=O)(=O)O)c2ccc(Cl)cc21 | inactive |  | 4.36 µM (active) | inactive | inactive | 
CCC1COC(=O)O1 (centres undefined) | inactive | inactive | inactive |  | inactive | inactive
CC(=O)Nc1ccc(C)cc1 | inactive |  | inactive | 39.6 µM (active) | inactive | inactive
C=C(C)C(=O)OC | inactive |  | inactive | inactive | inactive | inactive
CC1=CC[C@H](CC=O)C1(C)C | inactive | inactive |  | 31.7 µM (active) | inactive | 63.3 µM (active)
COc1cc(C=O)ccc1OC(=O)C(C)C | inactive | 39.9 µM (active) | 35.6 µM (active) |  | inactive | inactive
O=C(O)c1c(Cl)ccc(Cl)c1Cl | inactive | inactive |  | inactive | inactive | inactive
